Measurements reported in PubChem BioAssay (EPA / NIEHS).
Results filed as inconclusive are left out. Active and inactive are the calls of the source. Rule for the calls, unless noted: active = hit-call score of the fitted dose curve at least 0.9, where 1 is the maximum; inactive = score below 0.9.

Columns and labels:
[1] = ACEA_ER_80hr: ACEA Biosciences xCELLigence Real-Time Cell Analysis on Estrogen Receptor Agonism for Proliferation (AID 2282667; active = hit-call score of the fitted dose curve at least 0.9, where 1 is the maximum); conditions: T47D proliferation, impedance (xCELLigence), 80 h
Summary of the method: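 T47D human breast cells were seeded on electrode plates, monitored overnight, then exposed continuously to compounds in eight-point 1:4 dilutions from 100 uM (max 0.5% DMSO). Impedance-based growth was read at 80 h, fitted upward relative to DMSO.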

[2] = ATG_CRE_CIS: Attagene CIS-FACTORIAL HepG2 Assay for human cAMP Responsive Element (CRE) binding protein 3 (AID 2282926); conditions: HepG2 CRE cis-reporter, Attagene multiplexed mRNA; actives raise or lower the signal
Summary of the method: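 HepG2 cells transiently transfected with a multiplexed reporter library (CRE-driven unit among them) were dosed for 24 h. Reporter mRNA was quantified by RT-PCR, fluorescent labelling, HpaI digestion and capillary electrophoresis, with bidirectional fitting against DMSO baseline.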

[3] = ATG_CMV_CIS: Attagene CIS-FACTORIAL HepG2 Assay for human CMV (Internal Marker) (AID 2282928); conditions: HepG2 CMV promoter reporter, transcription factor profiling; actives raise or lower the signal;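 note: endpoint acts as a background internal control marker rather than a target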
Summary of the method: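 HepG2 cells transiently transfected with multiple cis-regulated reporter units; 24 h compound exposure. Reporter mRNA quantified by RT-PCR, 6-FAM primer-extension labeling, HpaI digestion and capillary electrophoresis; bidirectional fitting against DMSO baseline.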

[4] = ATG_DR4_LXR_CIS: Attagene CIS-FACTORIAL HepG2 Assay for human Liver X Receptor (LXR), DR4 submotif (AID 2282929); conditions: HepG2 Attagene DR4 cis-reporter, mRNA transcription; actives raise or lower the signal
Summary of the method: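 HepG2, transient MRTU transfection, cis-element (DR4) promoter; 24 h compound exposure; total RNA → oligo(dT) RT → PCR → 6-FAM primer extension → HpaI cut → CE. Gain/loss vs DMSO, bidirectional fit.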

[5] = target: Aryl hydrocarbon receptor (Homo sapiens) (UniProt P35869); experiment: ATG_Ahr_CIS: Attagene CIS-FACTORIAL HepG2 Assay for human Aryl Hydrocarbon Receptor (Ahr) (AID 2282930); conditions: HepG2 AhR cis-factorial reporter transcription; actives raise or lower the signal
Summary of the method: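 Transient MRTU transfection of HepG2 → 24 h compound exposure → total RNA, oligo(dT) RT → PCR, 6-FAM extension, HpaI cut → CE fluorescence. DMSO = baseline; bidirectional curve fit.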

[6] = ATG_AP_1_CIS: Attagene CIS-FACTORIAL HepG2 Assay for human Activator Protein 1 (AP-1) (AID 2282931); conditions: HepG2 Attagene cis-factorial AP-1 reporter mRNA; actives raise or lower the signal
Summary of the method: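 Transient MRTU transfection of HepG2 → 24 h chemical treatment → RNA isolation, RT-PCR, 6-FAM labelling, HpaI digest → capillary electrophoresis. Fit: bidirectional, DMSO negative control.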

[7] = target: Retinoic acid receptor alpha (Homo sapiens) (UniProt P10276); experiment: ATG_DR5_RAR_CIS: Attagene CIS-FACTORIAL HepG2 Assay for human Retinoic Acid Receptor Alpha (RARE), DR5 submotif (AID 2282934); conditions: HepG2 Attagene cis-factorial RARE DR5 reporter, mRNA; actives raise or lower the signal
Summary of the method: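 Transient MRTU transfection of HepG2; 24 h compound treatment; TriZol RNA, oligo(dT) RT, PCR, FAM labelling, capillary electrophoresis. Bidirectional fit vs DMSO. Endogenous TF activity at DR5 RARE.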

[8] = target: Transcription factor E2F1 (Homo sapiens) (UniProt Q01094); experiment: ATG_E2F_CIS: Attagene CIS-FACTORIAL HepG2 Assay for human E2F Transcription Factor 1 (AID 2282935); conditions: HepG2 Attagene cis-reporter, E2F reporter RNA transcripts; actives raise or lower the signal
Summary of the method: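 Total RNA from 24 h-treated, reporter-transfected HepG2 cells undergoes DNase I treatment, oligo(dT) reverse transcription, PCR and 6-FAM primer extension before capillary electrophoresis.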

[9] = ATG_E_Box_CIS: Attagene CIS-FACTORIAL HepG2 Assay for human Enhancer Box (E-box) (AID 2282936); conditions: HepG2 E-box cis-reporter transcription, actives raise or lower the signal
Summary of the method: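 DMSO served as negative control and baseline for bidirectional fitting. Human hepatoma HepG2 cells, transiently transfected with cis-reporter constructs, were dosed 24 h; reporter mRNA read by RT-PCR and capillary electrophoresis.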

[10] = ATG_M_61_CIS: Attagene CIS-FACTORIAL HepG2 Assay for M61 Transcription Factor (Internal Marker) (AID 2282937); conditions: HepG2 Attagene CIS-FACTORIAL M61 internal marker reporter; actives raise or lower the signal
Summary of the method: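 Human liver HepG2, transient MRTU transfection (cis promoter elements), 24 h compound. Total RNA → oligo(dT) RT → PCR → FAM label → HpaI → CE. Internal background marker; bidirectional fitting, DMSO = baseline.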

[11] = ATG_EGR_CIS: Attagene CIS-FACTORIAL HepG2 Assay for human Early Growth Response 1 (EGR1) (AID 2282938); conditions: HepG2 Attagene CIS-FACTORIAL EGR reporter mRNA; actives raise or lower the signal
Summary of the method: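 Transient transfection of human HepG2 with multiple cis-regulated reporter units, chemical exposure 24 h, total RNA isolated. Reverse transcription, PCR, fluorescent labelling and capillary electrophoresis quantify reporter transcripts; activity fitted bidirectionally against DMSO.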

[12] = ATG_M_19_CIS: Attagene CIS-FACTORIAL HepG2 Assay for M19 Transcription Factor (Internal Marker) (AID 2282939); conditions: HepG2 Attagene CIS-FACTORIAL M19 internal marker reporter; actives raise or lower the signal
Summary of the method: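 HepG2, MRTU transient transfection, 24 h dosing. Total RNA → RT-PCR → 6-FAM primer extension → HpaI digest → CE fluorescence. Bidirectional curve fit, DMSO negative control.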

[13] = ATG_ERE_CIS: Attagene CIS-FACTORIAL HepG2 Assay for Estrogen Response Element (ERE) (AID 2282940); conditions: HepG2 ERE cis-reporter, Attagene RNA transcript; actives raise or lower the signal
Summary of the method: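 After a 24 h chemical treatment, RNA from reporter-transfected HepG2 cells is reverse-transcribed, PCR-amplified and fluorescently labelled. Fragments separated by capillary electrophoresis give reporter signal; DMSO serves as negative control.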

[14] = ATG_Ets_CIS: Attagene CIS-FACTORIAL HepG2 Assay for human Erythroblast Transformation Specific (ETS) (AID 2282941); conditions: HepG2 ETS cis-reporter transcription, actives raise or lower the signal
Summary of the method: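 HepG2 cells transiently transfected with cis-promoter reporter transcription units were dosed for 24 h; reporter mRNA was measured by RT-PCR, 6-FAM primer extension, HpaI digestion and capillary electrophoresis, with bidirectional fitting against DMSO baseline.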

[15] = target: Hepatocyte nuclear factor 3-beta (Homo sapiens) (UniProt Q9Y261); experiment: ATG_FoxA2_CIS: Attagene CIS-FACTORIAL HepG2 Assay for human Forkhead box A2 (FOXA2) (AID 2282942); conditions: HepG2 cis-reporter transcription factor activity, 24 h; actives raise or lower the signal
Summary of the method: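 Transient MRTU transfection of HepG2 liver cells; 24 h treatment; total RNA → oligo(dT) RT → PCR → FAM primer extension → HpaI cut → CE. Bidirectional fit vs DMSO.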

[16] = ATG_FoxO_CIS: Attagene CIS-FACTORIAL HepG2 Assay for human Forkhead box O (FoxO) (AID 2282943); conditions: HepG2 Attagene cis-reporter, FoxO element, mRNA; actives raise or lower the signal
Summary of the method: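 HepG2, transient MRTU transfection (cis element, endogenous TFs). Dose 24 h. TriZol RNA → oligo(dT) RT → PCR → 6-FAM primer extension → HpaI cut → CE. Gain/loss vs DMSO.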

[17] = ATG_AP_2_CIS: Attagene CIS-FACTORIAL HepG2 Assay for human Activator Protein 2 (AP-2) (AID 2282932); conditions: HepG2 AP-2 cis-reporter, Attagene transcription factor profiling; actives raise or lower the signal
Summary of the method: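 Step one: transient transfection of HepG2 with reporter transcription units. Step two: 24 h chemical exposure. Step three: RNA extraction, RT-PCR, labelled fragment analysis by capillary electrophoresis; DMSO serves as baseline.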

[18] = ATG_BRE_CIS: Attagene CIS-FACTORIAL HepG2 Assay for human Bone Morphogenetic Protein (BMP) Response Element (BRE) (AID 2282933); conditions: HepG2 BMP response element reporter, Attagene transcription factor profiling; actives raise or lower the signal
Summary of the method: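 Fluorescence-labelled reporter cDNA fragments, separated by capillary electrophoresis, gave the signal for this component of a 52-readout multiplex. HepG2 cells were transfected, exposed to chemicals for 24 h, and compared with DMSO using bidirectional fitting.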

[19] = ATG_GATA_CIS: Attagene CIS-FACTORIAL HepG2 Assay for human GATA Binding Protein (AID 2282944); conditions: HepG2 GATA cis-element reporter, Attagene multiplex mRNA; actives raise or lower the signal
Summary of the method: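 Cells: HepG2, transiently transfected with cis-regulated reporter transcription units. Exposure: 24 h. Detection: RT-PCR plus capillary electrophoresis of FAM-labeled fragments. Analysis: bidirectional, DMSO as baseline.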

Measured: AC50

Transcription factor E2F1 (Homo sapiens), sequence (Q01094 whole entry, looked up): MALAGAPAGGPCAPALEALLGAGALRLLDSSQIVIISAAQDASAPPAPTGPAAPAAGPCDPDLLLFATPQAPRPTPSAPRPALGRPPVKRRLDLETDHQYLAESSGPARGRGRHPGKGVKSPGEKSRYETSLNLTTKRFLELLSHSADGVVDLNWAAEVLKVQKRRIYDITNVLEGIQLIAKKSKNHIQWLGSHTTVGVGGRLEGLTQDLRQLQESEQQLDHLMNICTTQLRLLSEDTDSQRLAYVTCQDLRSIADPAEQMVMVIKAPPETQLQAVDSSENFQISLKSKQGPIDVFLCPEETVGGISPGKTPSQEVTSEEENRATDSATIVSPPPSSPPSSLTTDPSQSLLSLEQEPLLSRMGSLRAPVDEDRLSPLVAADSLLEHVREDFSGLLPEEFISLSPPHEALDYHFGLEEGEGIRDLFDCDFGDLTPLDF
Hepatocyte nuclear factor 3-beta (Homo sapiens), sequence (Q9Y261 whole entry, looked up): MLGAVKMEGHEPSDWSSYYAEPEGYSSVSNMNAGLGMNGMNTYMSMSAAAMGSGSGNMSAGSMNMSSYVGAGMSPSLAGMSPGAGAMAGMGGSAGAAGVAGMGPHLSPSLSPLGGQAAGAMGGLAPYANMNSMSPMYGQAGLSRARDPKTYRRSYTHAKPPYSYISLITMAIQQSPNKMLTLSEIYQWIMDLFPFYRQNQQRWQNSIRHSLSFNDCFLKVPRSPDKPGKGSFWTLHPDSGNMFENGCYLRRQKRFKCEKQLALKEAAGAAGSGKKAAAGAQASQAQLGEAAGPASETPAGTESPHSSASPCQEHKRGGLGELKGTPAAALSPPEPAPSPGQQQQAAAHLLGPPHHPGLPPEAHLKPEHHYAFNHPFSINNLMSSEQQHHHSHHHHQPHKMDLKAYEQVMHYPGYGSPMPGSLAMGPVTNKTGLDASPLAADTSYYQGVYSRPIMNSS
Aryl hydrocarbon receptor (Homo sapiens), sequence (P35869 whole entry, looked up): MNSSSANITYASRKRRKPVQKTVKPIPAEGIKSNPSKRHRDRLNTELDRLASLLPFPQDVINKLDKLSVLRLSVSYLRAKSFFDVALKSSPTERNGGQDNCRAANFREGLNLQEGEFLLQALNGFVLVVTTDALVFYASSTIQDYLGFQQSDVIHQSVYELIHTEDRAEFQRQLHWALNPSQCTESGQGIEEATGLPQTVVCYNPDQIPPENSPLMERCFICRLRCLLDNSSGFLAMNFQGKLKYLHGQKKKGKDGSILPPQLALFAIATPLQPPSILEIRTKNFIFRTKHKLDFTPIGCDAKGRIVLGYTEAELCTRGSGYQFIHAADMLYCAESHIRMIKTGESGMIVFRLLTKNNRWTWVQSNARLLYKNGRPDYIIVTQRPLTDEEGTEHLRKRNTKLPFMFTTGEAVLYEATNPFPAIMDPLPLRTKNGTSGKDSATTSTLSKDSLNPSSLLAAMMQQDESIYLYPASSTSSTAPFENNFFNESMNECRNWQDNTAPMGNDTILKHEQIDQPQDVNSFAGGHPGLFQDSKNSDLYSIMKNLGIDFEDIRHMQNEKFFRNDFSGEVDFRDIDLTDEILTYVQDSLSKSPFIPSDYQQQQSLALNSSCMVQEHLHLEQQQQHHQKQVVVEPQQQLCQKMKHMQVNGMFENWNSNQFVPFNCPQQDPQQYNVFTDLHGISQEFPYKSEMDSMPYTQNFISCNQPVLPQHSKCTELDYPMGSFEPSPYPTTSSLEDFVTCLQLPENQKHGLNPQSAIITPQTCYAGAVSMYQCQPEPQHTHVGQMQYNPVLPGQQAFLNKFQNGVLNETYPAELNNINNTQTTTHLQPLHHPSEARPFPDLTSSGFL
Retinoic acid receptor alpha (Homo sapiens), sequence (P10276 whole entry, looked up): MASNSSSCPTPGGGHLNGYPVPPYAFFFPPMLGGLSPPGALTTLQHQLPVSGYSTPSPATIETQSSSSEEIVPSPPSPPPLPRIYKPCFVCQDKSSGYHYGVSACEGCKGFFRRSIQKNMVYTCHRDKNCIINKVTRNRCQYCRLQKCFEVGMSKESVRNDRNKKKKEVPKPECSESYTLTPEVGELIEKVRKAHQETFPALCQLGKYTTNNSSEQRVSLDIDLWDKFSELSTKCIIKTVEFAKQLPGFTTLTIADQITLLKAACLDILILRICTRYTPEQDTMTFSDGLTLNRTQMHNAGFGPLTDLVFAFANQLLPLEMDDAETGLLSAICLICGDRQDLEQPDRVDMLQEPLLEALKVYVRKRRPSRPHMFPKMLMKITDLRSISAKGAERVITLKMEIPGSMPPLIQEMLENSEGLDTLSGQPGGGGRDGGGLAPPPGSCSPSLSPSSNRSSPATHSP

CCC(C)C(=O)OC (stereo unspecified)
active: [1] 0.0271 µM
not listed: [17] | [18] | [19]
inactive: all other assays above

CCCCCCCCCCCC(=O)N(C)CC(=O)O
active: [4] 97.5 µM | [13] 14.3 µM
not listed: [3]
inactive: all other assays above

CC(=O)c1ccc(S(=O)(=O)NC(=O)NC2CCCCC2)cc1
active: [5] 100 µM
inactive: all other assays above

C=C(C)C(=O)OCCCCCCCCCCCC
active: [3] 100 µM
not listed: [15]
inactive: all other assays above

C=C1C[C@H]2[C@@H]3C=C(C)C4=CC(=O)CC[C@]4(C)[C@H]3CC[C@]2(C)[C@@]1(OC(C)=O)C(C)=O
active: [1] 0.00363 µM | [4] 99.7 µM | [6] 63 µM | [9] 97.6 µM | [11] 52.3 µM | [16] 93.7 µM | [19] 93.6 µM
inactive: all other assays above

O=C1CCCN1C1CCCCC1
not listed: [3] | [12]
inactive: all other assays above

O=c1c(O)c(-c2ccc(O)cc2O)oc2cc(O)cc(O)c12
active: [1] 47.5 µM | [18] 19.3 µM | [13] 0.65 µM
inactive: all other assays above
